Hit rate of the full screen: of about 13,000 compounds, about 3,200 (25%) showed an effect of 50% or more. Some of the results follow.
Test system: P. falciparum stage V gametocytes
Set-up: BacTiter-Glo ATP luminescence viability of purified stage V gametocytes in 384-well plates, per cent inhibition versus DMSO
Conditions: 48 h, 5 µM; inhibitor

Row | SMILES | % Inhibition
1 | CC1(CCCCN2CCC(c3c[nH]c4cnccc34)CC2)C(=O)Nc2cccc(Cl)c21 (stereo not drawn) [TCMDC-141177] | 63.64%
2 | CCN(CCCN1CCCCC1)c1cc(C)nc(Nc2ccc(Oc3ccccc3)cc2)n1 [TCMDC-132426] | 49.81%
3 | CCN(CCCN1CCCCC1)c1cc(C)nc(Nc2ccc(C)c(Br)c2)n1 [TCMDC-132436] | 25.65%
4 | FC(F)(F)c1ccc2[nH]c(-c3ccc(-c4ccc(CNCCc5ccncc5)cc4)cc3)nc2c1.O=C(O)C(F)(F)F [TCMDC-132852] | -64.17%
5 | COc1ccc(-n2ccnc2)cc1CNC1CCN(CC2Cn3c(=O)ccc4ccc(F)c2c43)CC1 (stereo not drawn) [TCMDC-134407] | -10.31%
6 | O=C(Nc1cc(Cl)ccc1-n1cncn1)C1(c2ccccc2)CC1 [TCMDC-125455] | 2.448%
7 | CC(=O)c1ccc(NC(=O)Nc2ccc(N(C)c3ccnc(Nc4cccc(CS(C)(=O)=O)c4)n3)cc2)cc1 [TCMDC-138736] | -10.01%
8 | CCN(C1CCCCC1)S(=O)(=O)c1ccc(OC)c(N2CCN(C(=O)C(Cl)(Cl)Cl)CC2)c1 [TCMDC-139319] | 82.34%
9 | Cc1[nH]c(C)c(-c2ccc(-c3ccc(C(F)(F)F)cc3C(F)(F)F)nc2)c(=O)c1Br [TCMDC-136013] | 70.39%
10 | O=[N+]([O-])c1cccc(CNCC2CCN(Cc3ccc(O)cc3)CC2)c1 [TCMDC-141212] | 5.704%
11 | C=CCOc1ccc(-c2c(C)[nH]c(C)c(Br)c2=O)cc1 [TCMDC-135042] | 74.1%
12 | CC(C)Nc1nc(NC2CCCCC2)nc(N2CCCCCCC2)n1 [TCMDC-139688] | -95.56%
13 | Cc1ccccc1Oc1nc2ccccc2nc1SCC(=O)NC(C)C [TCMDC-124733] | -10.37%
14 | CN(C)Cc1cccc(CNC(=O)c2sccc2OCc2ccc(Cl)cc2)c1 [TCMDC-133072] | 41.43%
15 | CCCc1cc(N2CCC(c3ccccc3)(N3CCCCC3)CC2)nc(Nc2ccc(OC)cc2)n1 [TCMDC-132389] | -43.67%
16 | Oc1ccc(CCNc2nc(NCCOc3ccccc3-c3ccccc3)nc(N3CCNCC3)n2)cc1 [TCMDC-134131] | -22.6%
17 | COc1ccc(-c2ccc(CNC(=O)c3ccc(Cl)cc3)c(F)c2)cc1CN1CCCN(C)CC1 [TCMDC-133369] | -6.152%
18 | Cc1ccc2c(-c3ccc([N+](=O)[O-])o3)cc(C)nc2c1 [TCMDC-131568] | 5.138%
19 | O=c1cc(NCCNCc2cccc(-c3ccccc3)c2)[nH]c2ccccc12 [TCMDC-139376] | 20.69%
20 | CCC(=O)N[C@@H]1CN[C@@H](C#Cc2cc3c(Nc4ccc(OCc5cccc(F)c5)c(Cl)c4)ncnc3s2)C1 [TCMDC-135410] | -39.51%
21 | N#Cc1ccccc1C(=O)N(Cc1cncn1Cc1cccc(F)c1)CC1CC1 [TCMDC-132459] | -1.299%
22 | NC(=O)C1Cc2ccccc2CN1CC(=O)Nc1ccccc1Sc1ccccc1 (stereo not drawn) [TCMDC-124863] | 48.06%
23 | COc1ccc(Cc2c(C)nc3nc(N)nc(N)c3c2C)cc1 [TCMDC-137660] | 3.866%

Row | SMILES | % Inhibition
24 | COCCNCc1cccc(-c2ccc(CNC3CCN(Cc4ccccc4)CC3)cc2)c1 [TCMDC-140489] | 85.27%
25 | CC1(C)N=C(N)N=C(N)N1OCCOc1cccc(C(F)(F)F)c1 [TCMDC-131615] | 4.099%
26 | COc1ccccc1-c1sccc1C(=O)NC1(c2cc(Cl)cc(Cl)c2)CCCC1 [TCMDC-136461] | -44%
27 | C#CCNCc1ccc(-c2cccc(-c3nc4c(C)cccc4[nH]3)c2)cc1 [TCMDC-132804] | -34.44%
28 | Cc1nc2nc(N)nc(N)c2c(C)c1Cc1ccc(Cl)cc1 [TCMDC-137659] | 18.29%
29 | CCCCCCN1CCCN(Cc2ccc(C(=O)Nc3ccc(F)c(F)c3)cc2)CC1 [TCMDC-136392] | -27.76%
30 | COc1cccc(C(=O)NCCc2cccc(Cl)c2)c1OCc1ccccc1 [TCMDC-141235] | -13.17%
31 | O=C(NC1CC1)c1cnc(N2CCC(COc3cccc(F)c3)CC2)c(Cl)c1 [TCMDC-134030] | 7.356%
32 | O=C(NCCN1CCCC1)c1cccc(-c2ccc(-c3nc4ccccc4[nH]3)s2)c1 [TCMDC-132319] | -6.335%
33 | CN(C)c1ccc(-c2ccc(C(=O)NC3CCN(Cc4ccc(C(C)(C)C)cc4)CC3)s2)cc1 [TCMDC-134354] | -40.81%
34 | COc1ccc(CNCCCCCCNCCc2ccc(Cl)cc2)cc1OC [TCMDC-131282] | 88.88%
35 | O=C(Nc1ccc(C(F)(F)F)cc1)c1ccc(S(=O)(=O)NC2CCN(Cc3ccccc3)C2)cc1 (stereo not drawn) [TCMDC-133675] | 7.046%
36 | Oc1cccc2ccc(Nc3ccccn3)nc12 [TCMDC-125567] | 43.59%
37 | CC(C)(C)c1ccc(CN2CCC(CNC(=O)c3cc(-c4cccc(C(F)(F)F)c4)cs3)C2)cc1 (stereo not drawn) [TCMDC-134442] | 107%
38 | Nc1c2c(nc3cc(NC(=O)c4ccc([N+](=O)[O-])cc4)ccc13)CCCC2 [TCMDC-138975] | 103.7%
39 | COc1cc(Cc2cnc(N)nc2N)cc(OCCCC#N)c1OC [TCMDC-138040] | -4.212%
40 | Cc1cc(=O)[nH]c2cc(Nc3ccnc(Nc4cccc(C(N)=O)c4)n3)ccc12 [TCMDC-138710] | 20.95%
41 | CCCCCn1c(Sc2ccc(C#N)c([N+](=O)[O-])c2)nnc1-c1ccc(OC)cc1 [TCMDC-135603] | 31.95%
42 | Cc1ccc(O)cc1Nc1ccnc2cc(-c3csc(CN4CCN(C)CC4)n3)ccc12 [TCMDC-138459] | 29.46%
43 | COc1ccc2nccc(N3C[C@H]4C[C@@H]3CN4CCNCc3ccc4c(n3)NC(=O)CS4)c2n1 [TCMDC-134685] | 4.783%
44 | CCCCCN1CCCN(Cc2cccc(NC(=O)c3ccc4ccccc4c3)c2)CC1 [TCMDC-141854] | -83.26%
45 | CN(C)CC(O)C(c1ccccc1)c1ccc(Cl)cc1 (stereo not drawn) [TCMDC-131413] | 8.677%
46 | CCCCCCCc1c(C)[nH]c2ccc(F)cc2c1=O [TCMDC-137269] | 73.68%

Row | SMILES | % Inhibition
47 | CO/C(=C\C=C\c1cc2cc(Cl)c(Cl)cc2[nH]1)C(=O)NC1CC(C)N(C)C(C)C1 (stereo not drawn) [TCMDC-139085] | -67.29%
48 | Cc1c(C)c2c(c(C)c1O)CC[C@@](C)(C(=O)N1CCC(CCN3CCC(c4c[nH]c5ccccc45)CC3)CC1)O2 [TCMDC-139898] | 69.88%
49 | COc1cc(Cc2cnc(N)nc2N)c2c(c1OC)OC(C)C=C2 (stereo not drawn) [TCMDC-137896] | 4.903%
50 | CCOC(=O)N[C@@H]1CN[C@@H](C#Cc2cc3c(Nc4ccc(OCc5cccc(F)c5)c(Cl)c4)ncnc3s2)C1 [TCMDC-135402] | -37.93%
51 | CCN(CC)CCN1C(=O)c2oc3ccc(Cl)cc3c(=O)c2C1c1ccc(SC)cc1 (stereo not drawn) [TCMDC-124623] | 3.621%
52 | O=C(Nc1ccc(Cl)cc1)Nc1cccc(CCNCc2ccccc2)c1 [TCMDC-141913] | 74.03%
53 | Cc1cccc2[nH]c(-c3cccc(-c4ccc(NC(=O)c5cnc[nH]5)cc4)c3)nc12 [TCMDC-136937] | 92.2%
54 | O=C(Nc1ccc(Cl)cc1)c1ccc(S(=O)(=O)NCC2CCN(CC3CCCCC3)CC2)cc1 [TCMDC-132808] | 84.19%
55 | O=C(/C=C/c1ccc(Cl)c(Cl)c1)NCCCCCN1CCC(C(=O)Nc2ccc(F)c(Cl)c2)CC1 [TCMDC-136112] | 0.5724%
56 | Cc1ccc(Nc2nc(C)cc(Nc3cccc(C#N)c3)n2)cc1 [TCMDC-133460] | 4.468%
57 | CC(C)C(C(=O)Nc1ccc2c(c1)OCO2)c1ccc(Cl)cc1 (stereo not drawn) [TCMDC-125398] | 78.19%
58 | Cc1ccc(-n2c(C)nc3c(Nc4ccc(-c5ccncc5)cc4)ncnc32)c(C)c1 [TCMDC-136289] | 103.3%
59 | COc1ccc(CN2CCC(CNC(C)c3cccc4ccccc34)CC2)cc1 (stereo not drawn) [TCMDC-141341] | -19.33%
60 | c1ccc(CN2CCC(NCc3ccc(-c4ccc(CNC5CCCC5)cc4)cc3)CC2)cc1 [TCMDC-140492] | 108.5%
61 | CCc1ccc(C2=Nn3c(nnc3-c3cccs3)SC2)cc1 [TCMDC-124336] | 80.16%
62 | CN1CC=C(c2csc3ccc(NC(=O)Nc4ccc(-c5ccncc5)c5ccccc45)cc23)CC1 [TCMDC-139225] | 89.24%
63 | CCN(CC)C(=NCCCCCCN=C(NC(=N)c1ccc(Cl)cc1)N(CC)CC)NC(=N)c1ccc(Cl)cc1 [TCMDC-131806] | 117.9%
64 | N#Cc1ccc(C=Cc2nccc3c2[nH]c2ccccc23)cc1 [TCMDC-124483] | -0.1389%
65 | Cc1cc(Nc2c(C(N)=O)cnc3cc(-c4ccoc4)ccc23)ccc1N1CCN(C)CC1.Cl [TCMDC-135441] | -28.97%
66 | Cn1c(=N)n(CC(=O)OCc2ccc(OCc3ccccc3)cc2)c2ccccc21 [TCMDC-138698] | 4.888%
67 | Cc1cccc2nc(-c3ccc(-c4cccc(CN5CCCC5CN)c4)s3)[nH]c12.O=C(O)C(F)(F)F (stereo not drawn) [TCMDC-132997] | 41.54%
68 | COc1ccc(CCN2CCC(Nc3nc4ccccc4n3CCc3ccc(OC)cc3)CC2)cc1 [TCMDC-123918] | 9.396%
69 | N#Cc1ccc(-c2ccc(C(=O)NCCCCN3CCC(c4ccc5c(c4OCC(N)=O)CCCC5)CC3)nc2)cc1 [TCMDC-135212] | 23.96%
